# Results reported in ChEMBL document CHEMBL4513216, “Probing the Open Global Health Chemical Diversity Library for Multistage-Active Starting Points for Next-Generation Antimalarials” (ACS Infect Dis, 2020).
# About 8,600 (12%) of roughly 69,000 compounds showed an effect of 50% or more. For the sample, strong results were picked, then their nearest neighbours and some compounds at random.
# Tested on: Plasmodium berghei
# Assay: Screen against P. berghei liver stage (PbLuc), transformed with Luciferase, at 10uM
# Assay type: functional, HepG2
# Conditions: tested at 10 uM
row,SMILES,INHIBITION [%]
1,O=C(c1cnccn1)N1CCCC2(CCN(Cc3ccsc3)C2)C1 (stereo not given),-15.2
2,Cc1ncc(C(=O)N2CCCC(n3nc(C)nc3C)C2)c(C(C)C)n1 (stereo not given),-3.15
3,Cc1cc(C(=O)NC(COCC(C)C)c2ccco2)no1 (stereo not given),11.9
4,CCO[C@H]1CC[C@H]2[C@@H]1OCCN2C(=O)COc1ccccc1,62
5,CCCc1noc(CCC(=O)N2CCCCC2Cn2cc(C)cn2)n1 (stereo not given),28.3
6,CN(C)c1ccc(CN2C[C@@H]3CC[C@H]2CN(C2CCOCC2)C3)cn1,53.5
7,COC(C(=O)NC1CC1)c1ccccc1 (stereo not given),-35.9
8,Cc1ccc(CN2C[C@@H](N(C)C)[C@H]3OCCC[C@H]32)o1,-37.9
9,Cc1ccc(S(=O)(=O)N2CCC3(CC(C(=O)NC4CCC4)=NO3)C2)cc1 (stereo not given),5.67
10,Cn1ncnc1NCc1ccc(Br)cc1,20.9
11,CN1CCC(CCc2ccnc(NC(=O)c3ccccn3)c2)CC1,67.45
12,O=c1[nH]c2cn(-c3cccc(F)c3)c(=O)n2n1Cc1ccccc1Cl,20.6
13,COC(=O)c1cccc(C(=O)N2CCCCC2CCn2ccnc2C)c1 (stereo not given),17.3
14,CCCNC(=O)C1CCN(CC(O)c2ccccc2)CC1 (stereo not given),30
15,Cc1cc(C(=O)NCc2c(C)nn(C)c2C)nc(N2CCCC2)n1,-31.4
16,N#Cc1cc(Br)ccc1NC1CCN(CC(N)=O)CC1,45.4
17,CCC=C(C)C(=O)NCc1ccnc(OC)c1,42.3
18,C=C/C=c1\c(=C/C)oc2c(NCc3ccccc3)nc(CC)nc12,22.5
19,COCCCN1C(=O)CC[C@H]2CN(Cc3cc4ccccc4o3)CC[C@H]21,73.9
20,Cc1ncc2c(n1)CN(CC(O)COc1ccc(C#N)cc1)CC2 (stereo not given),-78
21,O=C1CSC(c2ccc3c(c2)OCO3)c2cnn(C3CCCCC3)c2N1 (stereo not given),38.9
22,CCS(=O)(=O)CCCOc1nc(-c2ccccc2Cl)no1,50
23,CCOc1cc(=O)n2c(c1C(=O)OCc1ccc(C)cc1)CCCC2,32.2
24,CC(=O)N1CCC2(CC1)CCN(S(=O)(=O)c1ccccc1)C2,-18.4
25,CCn1c(SCC(=O)N2CCCC2)nc2cc(C)[nH]c2c1=O,40
26,Cc1ccc(-n2ncc(C(=O)NC3CCCCC3)c2N)cc1,66.5
27,Cc1cccc2nc(-c3nc4c([nH]3)CCCNC4=O)cn12,-176
28,CC(=O)N1C[C@H](NC(=O)c2cscn2)[C@@H]2OCCC[C@@H]21,42.6

row,SMILES,INHIBITION [%]
1,O=C(c1cccs1)N1CCN(Cc2cc(=O)c3ccccc3[nH]2)CC1,15.4
2,O=C1NC[C@H]2CN(Cc3ccnc4ccccc34)CCN12,-12.1
3,CCc1nc(CN2CCCN(c3cnc4ccccc4n3)CC2)no1,40.5
4,CN(C)C(=O)c1cn2cc(-c3ccccc3Cl)n(CC3CC3)c(=O)c2n1,-0.273
5,O=C(c1cocn1)N1CCC2(CC1)COC(COCc1ccccn1)C2 (stereo not given),8.03
6,COCCNC(=O)c1ccccc1-n1cc(CN)cn1,17.1
7,Cc1ccc(CN(CCCn2ccnc2)Cc2c[nH]nc2C(C)(C)C)s1,70.1
8,Cc1cc(N(C)C)nc(N2CCCC2c2ccccn2)n1 (stereo not given),-30
9,COc1cccc(CN2CCCCC2CN2CCOCC2)c1F (stereo not given),60.4
10,CCC[C@H]1CN(Cc2ccccc2C#N)C[C@@H]1NS(C)(=O)=O,49.3
11,Nc1cnc(-c2ccc(F)cc2Cl)cn1,38.2
12,Cc1ccc(S(=O)(=O)NCCCN2CCC(O)CC2)c(F)c1,41.4
13,CNC(=O)c1cn2cc(-c3ccc(F)cc3)n(CC=C(C)C)c(=O)c2n1,69.3
14,Cc1nnc(N2C[C@H](C(=O)NCc3ccco3)[C@@H]3CCO[C@@H]3C2)s1,15.4
15,Cc1nn(C)c2c(NCCCn3cccn3)ncnc12,-43.4
16,Cc1cccc(OCCC(=O)N2CCN(CC(=O)NC3CC3)CC2)c1C,33.8
17,c1nc2c(c(NC3CCC3)n1)CCNCC2,17.2
18,O=C(CC1CC1)NCc1cn2c(n1)CN(Cc1cccc(F)c1)CC2,50.9
19,CC(C)(C)C(=O)Cn1nc(C2CC2)cc(C(F)(F)F)c1=O,77.6
20,Cc1noc2ncc(C(=O)NCC3CCS(=O)(=O)C3)cc12 (stereo not given),-49.1
21,Cc1cc(N2CCC(N(C)C(=O)Nc3ccccc3)CC2)nc(C)n1,4.71
22,CC(C)(O)c1cn(C2CCN(c3ncccc3Cl)CC2)nn1,25.7
23,CN(C(=O)Cn1nc(-c2ccc(F)cc2)oc1=O)c1ccccc1,42.6
24,CC(C)C(=O)Nc1ccc(C(O)Cn2nc(-c3cccs3)oc2=O)cc1 (stereo not given),8.9
25,Cc1nn(C)cc1-c1cc(C(F)F)nc(NC2CCCCC2)n1,26.9
26,COCCN1CCC(CNC(=O)C2(c3cccc(Cl)c3)CC2)C1 (stereo not given),30.6
27,CC(C)N1[C@H](Cn2cncn2)C[C@@H]2CN(Cc3nccn3C)CC[C@@H]21,37.6
